# The list is not random: actives were taken first. Their share in the collection is about 1.1%.
# KCNH2 WT inh = qHTS for Inhibitors of KCHN2 3.1: Wildtype qHTS | Voltage-gated inwardly rectifying potassium channel KCNH2 (Homo sapiens), Q12809 | U2OS, BacMam KCNH2, thallium flux FluxOr; hits give low values | activity change, % at 1.84 µM | 340,000 tested, 0.37% active | AID 720551, 2013;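 active means maximum activity change below -70%; inconclusive means maximum activity change between -70% and -50%; inactive means maximum activity change above -50%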; further: on the % scale 0 is the no-effect control and ±100 the full control effect
# Target sequence (Q12809 whole entry, looked up): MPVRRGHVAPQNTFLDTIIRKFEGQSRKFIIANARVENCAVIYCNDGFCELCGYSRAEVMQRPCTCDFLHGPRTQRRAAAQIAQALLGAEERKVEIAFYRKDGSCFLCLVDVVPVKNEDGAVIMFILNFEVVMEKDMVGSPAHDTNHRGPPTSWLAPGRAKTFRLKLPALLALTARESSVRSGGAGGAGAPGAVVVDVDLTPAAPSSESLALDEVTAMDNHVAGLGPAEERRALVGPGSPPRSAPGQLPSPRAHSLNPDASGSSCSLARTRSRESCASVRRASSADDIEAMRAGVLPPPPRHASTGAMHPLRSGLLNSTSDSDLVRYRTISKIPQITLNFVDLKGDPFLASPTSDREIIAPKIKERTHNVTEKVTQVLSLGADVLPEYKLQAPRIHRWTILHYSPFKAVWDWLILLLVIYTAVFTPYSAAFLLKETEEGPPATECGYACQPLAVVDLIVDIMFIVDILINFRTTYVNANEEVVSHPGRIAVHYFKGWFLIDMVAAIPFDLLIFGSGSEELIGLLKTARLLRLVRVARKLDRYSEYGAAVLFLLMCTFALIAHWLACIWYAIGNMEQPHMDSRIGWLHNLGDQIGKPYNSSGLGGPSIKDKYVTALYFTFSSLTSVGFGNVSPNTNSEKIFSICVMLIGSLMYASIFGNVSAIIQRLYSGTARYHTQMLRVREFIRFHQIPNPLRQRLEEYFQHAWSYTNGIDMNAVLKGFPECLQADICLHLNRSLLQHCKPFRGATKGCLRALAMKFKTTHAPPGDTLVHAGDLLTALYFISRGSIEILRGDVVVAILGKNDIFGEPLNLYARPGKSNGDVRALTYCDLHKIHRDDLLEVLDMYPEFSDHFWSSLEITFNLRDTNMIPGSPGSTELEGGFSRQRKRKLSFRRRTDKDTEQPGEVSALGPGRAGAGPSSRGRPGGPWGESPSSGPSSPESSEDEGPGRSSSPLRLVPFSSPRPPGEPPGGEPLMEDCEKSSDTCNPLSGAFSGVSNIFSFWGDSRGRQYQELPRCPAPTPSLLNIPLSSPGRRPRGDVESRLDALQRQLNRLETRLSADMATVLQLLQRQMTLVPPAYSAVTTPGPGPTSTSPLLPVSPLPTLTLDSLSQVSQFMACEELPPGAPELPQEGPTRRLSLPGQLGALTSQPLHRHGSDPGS
#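 U2OS cells transduced with wild-type KCNH2 virus are loaded with FluxOr dye for 45 min, and thallium flux is measured in kinetic reads before and after stimulation buffer. Rate constants are normalized to DMSO controls.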
# Menin MLL FP TR = qHTS Assay for Inhibitors Targeting the Menin-MLL Interaction in MLL Related Leukemias: Competition With Texas Red Labeled MLL-derived Mutant Peptide. O00255. 270,000 tested, 0.23% active. Potency, µM (doses to about 61.6 µM), for the others: at the top dose FP activity change, negative = inhibition, hits mostly inhibitors. Menin + Texas Red MLL mutant peptide, fluorescence polarization; active means well fitted inhibition curve with a large enough effect in the polarisation, with a control signal flat, not every such curve was filed as active; inconclusive means small, poorly fitted or top-dose-only effect, or effect the other way, or a change in a side signal; inactive means no such curve, though single readings can be large or run the other way; the % refers to the polarisation; further: potency means the concentration at half of the fitted maximal effect; % of control where 0% means no effect
# MLL CXXC-DNA inh = qHTS Fluorescence Polarization Assay for Inhibitors of MLL CXXC domain - DNA interaction. Histone-lysine N-methyltransferase 2A (Homo sapiens), Q03164. MLL-CXXC / FITC-HOXA9 DNA fluorescence polarization. Potency, µM (highest dose often 115 µM), for the others: top-dose activity change, negative = inhibition, actives largely listed as inhibitors. 290,000 tested, 0.037% active. AID 2662, 2010; active means well fitted inhibition curve with a large enough effect in the polarisation, with a control signal flat, not every such curve was filed as active; inconclusive means small, poorly fitted or top-dose-only effect, or effect the other way, or a change in a side signal; inactive means no such curve, though single readings can be large or run the other way; the % refers to the polarisation; further: potency means the concentration at half of the fitted maximal effect
#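 Fluorescence polarization: 7 uM MLL-CXXC (stock) preincubated 5 min with compounds, then 50 nM fluorescein-HOX-A9 DNA (stock) added; 30 min ambient. Buffer 50 mM Tris-HCl pH 7.5, 50 mM NaCl, 1 mM DTT, 0.05% BSA.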
# KCNH2 3.1 block = qHTS for Inhibitors of KCHN2 3.1: Mutant qHTS | Potassium voltage-gated channel subfamily H member 2, brain isoform KCNH2 3.1 (human) | U2OS KCNH2 3.1, thallium flux FluxOr; hits give low values | activity change, % (tested at about 1.8 µM) | 340,000 tested, 0.95% active | AID 720553, 2013;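 active means maximum activity change below -70%; inconclusive means maximum activity change from -70% to -50%; inactive means maximum activity change above -50%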;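 further: thallium influx rate constant from kinetic fluorescence after stimulation buffer; on the % scale 0 is the no-effect control and ±100 the full control effect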
#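 U2OS cells transduced with KCNH2 3.1 mutant virus (1.77 x 10^8 /mL, 4 h), plated overnight at 37 C, loaded 45 min with FluxOr dye plus Red40 quencher. Thallium flux rate constant from kinetic reads after stimulation buffer, normalised to controls.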
# Menin-MLL FL inh = qHTS Assay for Inhibitors Targeting the Menin-MLL Interaction in MLL Related Leukemias: Competition With Fluorescein Labeled MLL-derived Peptide; 290,000 tested, under 10 active; Fluorescence polarization, fluorescein-MLL peptide displacement from menin; FP activity change, % at 61.4 µM; active means well fitted curve in the direction sought with a large enough effect in the polarisation, not every such curve was filed as active; inconclusive means small, poorly fitted or top-dose-only effect, or effect the other way, or a change in a side signal; inactive means no such curve, though single readings can be large or run the other way; the % refers to the polarisation; further: % of control where 0% means no effect
# * = called active by the depositor; ? = inconclusive; . = not tested or not shown; ! = not confirmed by another sample; [ ] = dose if it differs, or a comment.
SMILES,KCNH2 WT inh,Menin MLL FP TR,MLL CXXC-DNA inh,KCNH2 3.1 block,Menin-MLL FL inh
CCOc1ccc(C(C(=O)NC(C)(C)C)N(CCOC)C(=O)CCC(=O)Nc2ccccn2)cc1 (stereo not drawn),-2.3,-13.8%,-11.3%,-7.1,-0.3
COc1ccc(C2C(C#N)C(C#N)N3CCCN23)cc1 (stereo not drawn),0.4,-14.5%,1.8%,9.4,-3.7
COc1ccc(C(=O)NNC(=O)C(Cc2ccc(O)cc2)NC(=O)c2ccccc2NC(=O)c2ccc(OC)cc2)cc1 (stereo not drawn),5.9,?,12.1%,6.1,-0.9
CCCN1C(=O)/C(=C/C=C2\N(CC)c3ccccc3C2(C)C)SC1=S,-90.8*,?,?,-5.1,?
O=C(CN1C(=O)NC(c2ccccc2)(c2ccccc2)C1=O)N1CCN(c2ccccc2F)CC1,1.1,.,.,-198.1*,.
COc1ccc2[nH]c(=O)c(-c3nnn(-c4ccc(Cl)nc4)n3)cc2c1,-1.8,.,.,-98.8*,.
CC(C)(C)CN1CCC(n2nccc2NC(=O)c2ccccc2Cl)CC1,15.0,7.8%,2.3%,6.9,-3.4
O=C(CN1CCCc2ccccc21)NC(=O)NCc1ccccc1,1.2,.,-12.1%,-2.5,-0.6
Cc1ccc(-c2csc(=S)[nH]2)cc1,-4.9,-4.6%,-4.5%,-78.2*,-7.5
Cc1ccc(Nc2nc(N)nc(CN3CCN(c4ccccc4)CC3)n2)cc1Cl,12.8,65.2%,20.1%,-74.6*,-0.3
CCC(Sc1nc2cc3c(cc2c(=O)n1Cc1ccco1)OCO3)C(=O)Nc1cccc(OC)c1 (stereo not drawn),?,-2.2%,-5.8%,-87.5*,-1.2
COc1ccc(CNC(=O)COC(=O)CN2C(=O)C3CCCCC3C2=O)cc1 (stereo not drawn),4.9,.,.,-3.0,.
COC(=O)[C@H]1[C@H]2C[C@@H]3c4[nH]c5cc(OC)ccc5c4CCN3C[C@H]2C[C@@H](OC(=O)/C=C/c2cc(OC)c(OC)c(OC)c2)[C@@H]1OC,-31.1,.,.,-72.8*,.
CCOC(=O)N1CCC(N2Cc3cccc(C(=O)Nc4ccc(CC)cc4)c3C2=O)CC1,-10.2,11.6%,-0.6%,-111.6*,2.2
Cc1nc(NCCC(C)C)c2nnn(Cc3ccccc3)c2n1,-12.9,-29.1%,-5.5%,-11.6,-3.5
CCOC(=O)c1c(C)nc2ncccn12,-6.6,0.2%,-3.7%,14.3,1.6
Nn1c(SCc2cccc(F)c2)nnc1-c1cccnc1,2.2,.,-3.3%,2.5,1.8
Cn1c(CCN2CCN(c3ccccn3)CC2)nc2cc(NS(=O)(=O)c3ccc(Cl)cc3)ccc21,-80.2*,-8.3%,6.4%,-103.5*,-1.7
O=C1CCCCCN1Cc1nnc(SCc2nc3ccccc3s2)n1-c1ccccn1,6.4,-4.9%,-0.1%,-79.9*,5.6
O=c1c2ccccc2ncn1Cc1ccc(Cl)cc1,1.8,3.2%,11.3%,-98.3*,-2.9
CC(C)c1c(O)ccc2c1CCC1C(C)(C)CCC[C@@]21C (stereo partly drawn),.,55.1%,.,.,5.2
Cc1cccc(CN2CCCC(C(=O)Nc3ccccc3Oc3cccnc3)C2)c1 (stereo not drawn),31.9,-14.8%,?,6.0,-2.8
COC(=O)c1ccccc1S(=O)(=O)N1CCc2nc(COc3ccccc3)c3c(c2C1)CO[C@@H](C)C3,.,-8.2%[11.7 µM],.,.,3.7[11.7 µM]
COc1ccccc1C(=O)Nc1ccnn1C1CCN(CC2CC=CCC2)CC1 (stereo not drawn),23.9,.,-1.7%,-80.2*,.
Cc1ccc(Nc2nc(N)nc(CN3CCN(Cc4ccc5c(c4)OCO5)CC3)n2)c(C)c1,6.8,-7.3%,0.9%,?,-0.2
SMILES,KCNH2 WT inh,Menin MLL FP TR,MLL CXXC-DNA inh,KCNH2 3.1 block,Menin-MLL FL inh
NCCC[C@@H](CC(=O)N[C@@H]1CCCC[C@H]1C(=O)N[C@H](CC(=O)N[C@@H](CCC(=O)O)CC(=O)O)Cc1c[nH]c2ccccc12)NC(=O)C[C@H](CO)NC(=O)[C@@H]1CCCC[C@H]1N,.,-2.3%,.,.,-2.8
CCc1ccc(/C=C2\SC(=S)N(CCCC(=O)Nc3cc(C)on3)C2=O)cc1,-12.3,.,.,15.7,.
Nc1nc(-c2ccccc2Cl)cs1,4.5,.,.,-70.9*,.
CCOc1ccc(CCNC(=O)c2ccccc2OCc2c(C)noc2C)cc1OCC,-2.0,.,.,-17.0,.
CC[C@H](C)[C@H](NC(=O)CNC(=O)[C@H](CCCNC(=N)N)NC(=O)[C@H](CO)NC(=O)[C@H](C)NC(=O)[C@H](Cc1ccc(O)cc1)NC(=O)[C@H](Cc1c[nH]c2ccccc12)NC(=O)[C@H](C)NC(=O)[C@@H]1CCCN1C(=O)[C@H](CC(N)=O)NC(=O)[C@@H](NC(=O)[C@H](CC(=O)O)NC(=O)[C@@H]1CCCN1C(=O)[C@@H](NC(=O)[C@H](CCCNC(=N)N)NC(=O)[C@@H](NC(=O)[C@H](CCC(=O)O)NC(=O)[C@H](CCSC)NC(=O)[C@H](CO)NC(=O)[C@H](Cc1cnc[nH]1)NC(=O)[C@H](CCCNC(=N)N)NC(=O)[C@H](Cc1cnc[nH]1)NC(=O)[C@@H](NC(=O)[C@H](CCCNC(=N)N)NC(=O)[C@@H](N)CO)[C@@H](C)O)[C@@H](C)CC)[C@@H](C)O)[C@@H](C)CC)C(=O)N[C@@H](CCCNC(=N)N)C(=O)N1CCC[C@H]1C(=O)N[C@H](C(=O)NCC(=O)N[C@@H](CCCNC(=N)N)C(=O)N[C@@H](Cc1ccccc1)C(N)=O)C(C)C,.,1.4%,.,.,-3.0
Cc1cccc(Cn2c(O)c(N=NC(=S)Nc3ccccc3F)c3ccccc32)c1,.,?,14.9%,-90.8*,-0.6
O=C(c1ccco1)N1CCN(C2CC(=O)N(c3ccc(F)c(Cl)c3)C2=O)CC1 (stereo not drawn),5.5,21.2%,30.1%,10.1,1.6
S=C(NCc1ccccn1)Nc1ccc(Cl)cc1,-199.2*,38.6%,-3.6%,-196.5*,1.0
CCN1C(=O)C(CC(=O)Nc2ccc(OC)cc2)N(CCCN2CCN(c3ccc(F)cc3)CC2)C1=S (stereo not drawn),-75.5*,34.7%,4.8%,-82.9*,-1.9
Cc1ccc(OCC(=O)N2N=C(c3ccc(Cl)cc3)CC2c2ccco2)c([N+](=O)[O-])n1 (stereo not drawn),-72.4*,12.5%,13.6%,-91.0*,7.9
CC(=O)NC(=S)Nc1ccc(N2CCOCC2)c(S(=O)(=O)Nc2cc(Cl)ccc2Cl)c1,?,33.0%,0.8%,-81.9*,3.6
Cc1cc(NC(=O)CCCN2C(=O)/C(=C/c3cccs3)SC2=S)no1,-1.2,17.8µM*,-17.6%,0.9,3.7
CCCn1ncc(CN2CCC(n3nccc3NC(=O)c3ccccc3OC)CC2)c1C,?,.,-6.7%,-94.8*,.
CCOC(=O)c1ccccc1NC(=O)COC(=O)c1ccccc1C(=O)N(C)c1ccccc1,-3.6,.,.,1.1,.
Cc1ccc(Nc2n[nH]c(=S)s2)cc1,3.5,.,.,-5.0,.
COCCn1c(=O)c(-c2ccc(F)cc2)nc2cnc(Nc3cccc(OC)c3)nc21,.,17.8%,.,.,?
CNC(=S)NCCCCc1cnc[nH]1,.,0.9%,.,.,-1.3

# Assay outcomes: PubChem, National Center for Advancing Translational Sciences (NCATS)
